Reference: the supplement of paper PMC3334620
In all, about 33,000 sequences were measured (“E-score (-0.5 to 0.5)”: median about -0.013, highest 2% from about 0.3 on). The entries come from a sample that favours the highest values as a whole.

Target: T1, Msn1 (UniProt P22148)
T1 sequence: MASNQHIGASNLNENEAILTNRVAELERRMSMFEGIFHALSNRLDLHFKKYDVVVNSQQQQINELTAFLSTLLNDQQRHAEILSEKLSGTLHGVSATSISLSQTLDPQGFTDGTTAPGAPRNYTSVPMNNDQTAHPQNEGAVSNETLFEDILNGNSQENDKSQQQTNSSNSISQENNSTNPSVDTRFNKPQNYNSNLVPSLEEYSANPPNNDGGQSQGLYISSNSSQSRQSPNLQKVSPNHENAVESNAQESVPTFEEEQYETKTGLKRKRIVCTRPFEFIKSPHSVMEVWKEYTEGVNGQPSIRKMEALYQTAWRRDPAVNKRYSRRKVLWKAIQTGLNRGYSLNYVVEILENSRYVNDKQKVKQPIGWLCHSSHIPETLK
Test: PBM E-score (8-mer binding enrichment) (E-score (-0.5 to 0.5)); higher = stronger / more preferred TF binding
Conditions: protein concentration: 200 nM; construct: GST-full length
Summary of the method: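 PURExpress in vitro transcription/translation supplied GST-tagged yeast transcription factors, either full-length or DNA-binding domain. Applied at about 100-200 nM to universal all-10-mer Agilent arrays double-stranded by primer extension, the bound protein was detected with fluorescent anti-GST. E-scores, modified Wilcoxon-Mann-Whitney statistics, were given by the Universal PBM Analysis Suite to ungapped eight-base words pooled with their reverse complements after masliner normalisation.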

Sequence	PBM E-score
AGTTGTCG	0.168
ACTAAAAG	0.0984
AATCGAAT	0.047
CTCATGTC	0.27
CGCCAGGC	-0.174
GGCCAAAA	0.00072
CAATGCAG	-0.0326
GCGGTCCC	-0.188
AAATGTAC	0.371
ATCGAAAT	-0.151
CACTACCG	-0.181
GAAATGTA	0.245
CTACAAAC	-0.0616
GACAAAGC	0.393
CGACATAA	0.286
ATAGGACA	0.457
GAGTGTCC	0.232
ACATACAC	0.207
CGTCCCTA	-0.0646
CGACAGGC	-0.152
AAATGTGG	0.147
ATATTGCC	0.0437
TCCGAGAA	0.346
CATGGACA	0.47

Sequence	PBM E-score
ACAAATTG	0.301
ACCGATTC	-0.0811
CGACCCCA	-0.177
AAATAGCA	-0.00406
ACACTGTC	0.165
CAACAAAC	-0.0143
GAGTCATC	-0.114
GCTGTCCA	0.159
CTGGTACC	-0.121
GGGACACC	0.185
ACATTTTA	0.377
GACATGTC	0.455
CATGTCCC	0.459
CATAGATC	0.0219
CCAAATGG	0.169
AGCCATCC	-0.277
AATGGTTG	-0.0125
ACATTGTA	0.143
AGACACAG	0.131
AGCTCACA	-0.111
AACATGTA	0.186
CGAAGACA	0.259
TAGTTTGA	0.113
ATGACATC	0.349

Sequence	PBM E-score
ATGACAAT	0.365
CGCTTGTA	0.211
CAGACACG	0.147
CGCGGACC	0.0148
AGGTAATC	-0.139
CGTTGTCA	-0.023
AGTTTGTA	0.182
ATCCATTA	0.0133
TCAGGAGA	-0.0143
CTTGTCAC	0.296
GAATGTAA	-0.0699
ATGAGTGA	0.12
ACTGTCCA	0.0386
AGCTCCTC	-0.315
ATTACTGG	-0.119
CGGACCAG	-0.125
TCAGCTCA	-0.149
GTTTGTCA	0.299
ACGGGAGG	-0.268
CGCCAATC	-0.0945
TTCCGAAA	0.0799
CCTGTCCG	0.117
AGGACATC	0.477
GATGACAC	0.06

Sequence	PBM E-score
CGGTTAGA	-0.22
ATGTCTGA	0.425
AGGTCTCG	-0.156
ACCCACGG	-0.17
GTCGAGTA	-0.0563
AATTGTGT	-0.0542
CCGCTAAG	0.0391
AATCTACA	0.058
GGTGCTAC	-0.204
CAATGTAC	0.195
ATAGAGCG	-0.0637
AGAGCCGC	-0.0659
CTGACAAG	0.161
CTGTCTAC	-0.0627
TAGGCCTA	-0.0564
GGTACAAA	0.456
CTTGGCCA	-0.0402
GCGATCAA	-0.0507
ACGACACG	0.206
ATTTTGTA	0.209
AAAAATGG	0.311
AAGACAAT	0.409
ACACATCC	0.0829
CCTGATAC	0.12

Sequence	PBM E-score
GGATTTCA	0.0863
CCATGTCA	0.164
CCTGACAA	0.202
ACAAGTCC	0.363
GTCCTAAC	0.36
AAAAAGTC	0.418
AGACATCG	0.226
AAGGACGT	0.32
CGATGCAC	-0.295
CATCAGAA	0.00838
CTCGCGAC	0.0116
GCGGAGCC	-0.139
ATGGACAA	0.485
GAATTGTC	0.392
TGGGGAAA	-0.0201
GTATGGAC	0.335
AGGGTAAG	0.00826
AGTTGTGC	-0.273
GGTGGTAC	-0.152
CTGTCGTA	-0.0467
ACATTAGC	0.147
ATATCCGG	0.11
TTATTAAA	0.29
AGTACATC	0.131

Sequence	PBM E-score
AGTACATG	0.266
GGTCCGGA	0.216
AGGGGACG	-0.0829
GGACACAC	0.382
CGAAACCG	0.0338
CCAGGTGC	-0.205
TGTACCAA	0.328
TAAGACCA	-0.13
GCTATGAA	-0.00947
TCGACACA	0.133
GACATATC	0.451
ATGTCTAG	0.373
GAGTACAA	0.262
ATGACAAG	0.298
ACATATGT	0.28
CCAAAAGC	0.0259
CATGTCTA	0.268
CGGACAAG	0.418
TTAGATAA	0.0312
CCACAATA	-0.105
AATTGTCG	0.362
AAATATGT	0.37
GACACAAA	0.395
ACAATCTA	0.0825

Sequence	PBM E-score
ACACTAAC	0.119
GCCGGTAA	0.146
CTAGACAA	0.305
CGGGGACG	-0.152
GACATAGC	0.295
GATGTCAA	0.0785
GACGGCTC	-0.211
AAACAGGG	0.09
ATATTGTG	-0.00984
GGACAATA	0.464
CGCGGACA	0.329
CATTTGGC	0.0384
ATTTAATA	0.336
CAGACATA	0.366
TAAGGATA	0.13
CCTCCTGA	-0.153
GAGCCCGA	-0.128
GCGGACAC	0.162
CGCTACCG	0.00385
ACGCAAGC	-0.0684
GACAAGTC	0.419
CTGGACAC	0.29
CATGTCCG	0.436
CTTGGGTC	-0.123

Sequence	PBM E-score
AACAAAGA	0.139
CGACATGA	0.207
AGATTAAT	0.0857
GGGAGCAC	-0.276
AATCTTCA	0.211
ATACCCAA	0.195
CCAGACAG	-0.094
CGCACTTA	-0.0705
GACATTAA	0.431
ATGAAGTC	-0.0197
TATGACAA	0.408
CTTCCACC	-0.298
GCCCTGCC	-0.296
CTTCAGGC	-0.0893
CGCCCTTA	-0.0904
AAATATGC	-0.0194
ATGTCCTG	0.487
AACTTGAG	-0.212
GGAGGACC	-0.25
AAGACAGT	0.0956
ACGATCCC	-0.232
ATCGCAAA	0.0406
AAATGTCA	0.456
ACAAAAAT	0.372

Sequence	PBM E-score
CTTGTCTA	0.324
CAACTTTC	-0.0177
CCAAATGA	0.05
ACAGCGTG	0.0507
ACTAAAAC	0.14
AGGTCCAC	-0.067
GCACAAAC	0.0596
TGGACTAA	0.183
CGGACGAA	0.337
CTCTGATA	0.112
GTGGAAAC	0.164
ATGACGAA	0.0573
CTGAGAGA	-0.0585
AAAATTGT	0.357
ACAGACAC	0.288
ATCTGTCG	0.0829
ACAAGAGG	-0.011
TATGTCCA	0.465
CAGAATAC	0.0673
TCCTCTAA	-0.0667
GATACAAC	0.212
TAGACGAA	0.0138
CTTGTCCC	0.47
CTCGTCCC	0.228

Sequence	PBM E-score
GACCTATC	0.0973
AATATTGG	-0.0454
ACAAGTCG	0.0205
ACAATTGC	0.191
CCGACATA	0.215
AACATAGA	-0.021
TACATAAA	0.15
GAGGGAGA	-0.218
CCAGCGCC	-0.229
CGTGTTAA	-0.00332
AATACATG	0.0057
CCCATGTA	0.0749
GATCGGCC	-0.0564
CCATGTAC	0.216
ACCGCGTG	-0.118
GTGATTGA	0.128
CGCATTTA	0.193
AGAGGACT	-0.21
GCTGTCCC	-0.0712
ATCGTCCA	-0.0991
GAATGTAC	0.342
CAGATAAG	0.102
GGTCTGAA	0.0803
AAGAGACA	0.288

Sequence	PBM E-score
CAGTCACG	-0.198
CTTGTCAA	0.162
GCGCCTAA	0.129
CTCAGTCA	-0.173
TGTCCCAA	0.463
GCATTTAC	0.0372
GGGGACAC	0.28
ACGACATC	0.163
ATAGACTA	0.00413
CGACAGAC	-0.0767
TGTCACAA	0.378
ATTCGTCC	0.323
AATGTGTC	0.3
GGCACTAC	-0.284
ATGTCTGC	0.286
GCTTTCCC	0.00071
GCGCTTGA	0.00998
CACAAGCC	-0.139
AGCGGCAG	-0.149
CACAATAC	-0.0413
CTTTAATA	0.193
ATTCGTCG	0.0922
CATTGTCC	0.456
AGGCAACA	-0.161

Sequence	PBM E-score
GAAGGATA	-0.142
CGCCAAGA	-0.142
GGAGACAA	0.32
GTCAGGAA	0.0369
TGACATCA	0.257
CCCTGCAG	-0.245
CTAGTACC	-0.0261
CACATTGC	0.115
CGCTCTGC	-0.112
AACATACC	0.107
CGGCCGAC	0.194
CATAGACA	0.35
GAGACATA	0.448
AAAAATGC	0.0785
CTTAGACA	0.232
TCGGACAA	0.457
CGTTGCAG	-0.0934
GGGGTGCA	-0.0694
CCTTTGTC	0.367
AACATTTA	0.252
AGGTACAC	0.139
ATATATTC	0.163
CACATTCA	-0.0795
CATAAAGC	-0.057

Sequence	PBM E-score
CGCGGACG	0.181
ACCCGTCC	-0.0862
TGAATGAA	0.0496
CGGATGTA	0.0259
CGGACGAC	-0.0607
ATACAAAG	0.254
CGATTGAC	0.151
TGTATCAA	0.325
AAACATTG	-0.00791
GCCCGCAA	-0.0655
GCAACCGC	0.0753
ACTGCTGG	-0.169
ACGACAAT	0.24
TGCGACCA	0.0994
CCAGGACA	0.469
ATTGTCAC	0.297
GTTGTCAA	0.0641
CGTAGCAC	-0.0105
GCGGGTGA	-0.0547
CGCTTGTC	0.345
GATTTGGC	-0.221
CTAATGTC	0.378
TAATGTAA	0.114
AAATTAAC	0.0769

Sequence	PBM E-score
AAAACACC	0.0787
ACTTGTGC	-0.14
GCGACAAA	0.355
CGCATACG	-0.0304
CCTTTGAA	-0.154
GTTGATTA	0.135
AGTCACAA	0.114
CTTCCGGA	0.132
AGTTAGAC	0.124
GGACTTTA	0.328
CAATGACA	0.298
GACATGGC	0.276
AAACATGT	0.17
CGACAAGC	-0.0394
CTCTTAGC	-0.0929
GACAAGAC	0.311
TATGGTGA	-0.0581
GACATGCC	0.337
ATGTCTAC	0.313
CATCTCGA	0.149
ATTTCCAC	0.106
AGCCTCAC	-0.223
AGTGACAA	0.302
